# Screening results from PubChem BioAssay.
# HIF-2a block = inhibitors of HIF-2a; 786-0 RCC cells HIF-2a reporter, luciferase luminescence, overnight; inhibition, % at 18.8 µM; 360,000 compounds, 0.72% hits;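 active = inhibition of the luminescence signal of 40% or more relative to plate controls, in a single-dose primary screen at 18.75 µM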
# KKLEB cytotox = counter-screen for CF NF-kB inhibitors: cytotoxicity | KKLEB CF airway cells viability, ATPlite luminescence, overnight; hits give low values; cells stimulated with P. aeruginosa culture filtrate | activity change (cytotoxicity), % at 5 µM | 360,000 compounds, 0.36% hits;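 active = corrected activity change at or below -50% at 5 µM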
# CF NFkB inh = inhibitors of cystic fibrosis induced NF-kB; KKLEB NF-kB-GFP reporter, PAF-induced, GFP fluorescence overnight; inhibition, % at 5 µM; 360,000 compounds, 0.86% hits; AID 588850;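 active = at least 50% inhibition at 5 µM, scaled per plate between neutral and stimulator controls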;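 note: PAF is a Pseudomonas aeruginosa culture filtrate used as stimulus; plate controls were PAF-stimulated DMSO wells for no effect and unstimulated DMSO wells for full effect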
# TRPM1 prom inh = MITF TRPM1 promoter inhibition in SK-MEL-5 cells; SK-MEL-5 TRPM1 promoter luciferase, 24 h; inhibition, % at 12.5 µM; AID 488899; 330,000 compounds, 0.83% hits;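 active = mean inhibition across replicates of 60% or more, whatever share of single replicates reaches that level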
# CHOP inh = inhibitors of CHOP induction in ER stress response; CHO-K1 CHOP-promoter luciferase, tunicamycin-induced, 15-18 h; inhibition, % at 10 µM; 220,000 compounds, 3.8% hits;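 active = compounds that reduced the stress-induced luciferase reporter signal by more than about 70% of percent inhibition, limit read from the data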;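 note: 0% = tunicamycin plus vehicle and 100% = wells without tunicamycin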
# Peg3 promoter = inhibitors of Peg3 promoter; AID 588405; HeLa PEG-Prom luciferase reporter, luminescence, overnight; inhibition, % at 20 µM; 360,000 compounds, 1.7% hits;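 active = inhibition of at least 50% at 20 µM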
# CHOP inh conf = confirmation of CHOP induction inhibitors | CHO-CHOP promoter luciferase reporter, tunicamycin-induced, luminescence | shares compounds with CHOP inh | AID 504437 | 2,100 compounds, 45% hits | inhibition, % at 10 µM;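 active = mean of three repeat readings of reporter signal inhibition above a set limit, cut at about 70% in these data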;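 note: 0% = tunicamycin plus vehicle and 100% = wells lacking tunicamycin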
# Starred values were filed as active, the others as inactive; . = not tested or not shown. Most compounds without a hit are left out; they make up all but 4.3% or so of the library.
SMILES,HIF-2a block,KKLEB cytotox,CF NFkB inh,TRPM1 prom inh,CHOP inh,Peg3 promoter,CHOP inh conf
CSCCC(NS(=O)(=O)c1ccc(Cl)cc1)C(=O)OCc1cccc(Cl)c1 (stereo not given),11,7,15,4,106*,15,68
CC(C)=CCc1c(O)cc2oc3c(CC=C(C)C)c(O)c(O)c(CC=C(C)C)c3c(=O)c2c1O,23,-27,36,.,97*,39,120*
CN(CCc1ccccn1)C(=O)CCC1CCCN(C(=O)c2n[nH]c3c2CCCC3)C1 (stereo not given),9,-4,-34,1,0,10,.
CC(C)Cn1c(N)c(C(=O)COC(=O)CC23CC4CC(CC(C4)C2)C3)c(=O)n(C)c1=O,17,-4,-4,42,98*,22,90*
CCCCCn1c(=O)[nH]c2cc(C(=O)Nc3ccc(OC)cc3)ccc2c1=O,2,9,-2,-9,.,10,.
CCOc1ccc(S(=O)(=O)n2cc(-c3ccccc3)c(N)n2)cc1,-25,-1,5,-17,14,-21,.
Cc1cc(C)c(S(=O)(=O)c2ccc(Cl)cc2)c(Cl)n1,20,-11,23,16,32,9,.
Cc1ccc(NC(=O)c2cc(-c3cc(Cl)ccc3C)n[nH]2)cc1NS(C)(=O)=O,-12,-5,6,.,.,23,.
COc1ccc(N(C(=O)Cc2cccs2)C(C(=O)NC2CCCC2)c2ccncc2)cc1 (stereo not given),-11,-3,3,-23,.,-4,.
COc1ccc(-c2cn3c(C)c(C(=O)N4CCCc5ccccc54)sc3n2)cc1,-67,12,-47,-1,.,-4,.
CCNC(=S)N(Cc1ccc2c(c1)OCO2)C1CC(=O)N(c2ccc(OC)cc2)C1=O (stereo not given),13,2,-7,-5,55,7,.
CCOC(=O)[C@]12CCCC=C1N(Cc1ccc3c(c1)OCO3)C(=O)[C@H](CC(=O)NCCC(C)C)C2,1,.,.,.,.,.,.
O=C(CCl)c1ccc2c(c1)CCN2C(=O)C1CCCCC1,-19,-4,-8,18,109*,105*,19
O=C1CC(c2ccccc2Cl)CC(O)=C1C=Nc1ccccc1 (stereo not given),-6,-12,35,-2,103*,41,104*
O=C(O)Cn1c(-c2ccccc2)cc2ccccc21,20,0,3,4,.,4,.
CC(=O)Oc1oc(-c2ccccc2)nc1/C=N/c1ccccn1,-138,-6,10,17,101*,-74,-42
Cc1cc(NC(=O)NC(C)(C(F)(F)F)C(F)(F)F)no1,23,-5,6,10,-10,8,.
Nc1ccc(Br)c2c1C(=O)c1ccccc1C2=O,.,.,.,.,44,.,.
O=C(COC(=O)c1cccc(S(=O)(=O)Nc2ccc(F)cc2)c1)NCCN1C(=O)CSC1=O,6,-14,12,14,.,21,.
CC(C)=CCc1c(O)c(CC=C(C)C)c2c(c1O)C(=O)CC(c1ccc(O)cc1)O2 (stereo not given),-34,-8,27,-9,101*,6,73*
Cc1cc(/C=N/Nc2nc(N)ncc2[N+](=O)[O-])c(C)n1-c1cccc(C(F)(F)F)c1,.,.,.,.,98*,.,96*
Nc1ncnc2c1ncn2[C@@H]1O[C@H](C(=O)Nc2ccc(C(=O)N3CCCCC3)cc2)[C@@H](O)[C@H]1O,0,-8,5,.,.,2,.
CCSc1nnc(NC(=O)c2ccc3c(c2)OCO3)s1,-227,-14,7,-55,.,-258,.
Fc1ccc(-c2ccnc3nc(N4CCOCC4)nn23)cc1,18,3,2,0,30,10,.
Cc1cccc2cc(C#N)c(NCCCNS(=O)(=O)c3ccc(Cl)cc3)nc12,-1,2,-2,5,104*,25,54
SMILES,HIF-2a block,KKLEB cytotox,CF NFkB inh,TRPM1 prom inh,CHOP inh,Peg3 promoter,CHOP inh conf
CCNC(=S)N/N=C/c1cc(Br)cc(Br)c1OC,14,-14,-14,5,102*,0,80*
CC(C)c1cc(C(=O)Nc2cc(Cl)ccc2O)no1,-302,11,-1,-56,.,-132,.
Cc1nn(Cc2c(Cl)cccc2Cl)c(C)c1NC(=O)c1cn(-c2ccccc2)nc1-c1ccccc1,34,-42,23,87*,109*,115*,106*
COc1cc(O)c(CCC(=O)c2ccc(OC)c(OC)c2)c(OC)c1,6,-17,12,8,.,11,.
CN1C(=O)C2(OCC(C)([N+](=O)[O-])CO2)c2ccccc21 (stereo not given),6,0,0,8,.,9,.
Cc1ccccc1C(=O)c1cccn1CC(=O)N1CCCCC1,-6,-1,2,-7,.,2,.
Cc1ccc(C2CC(=O)NC(SCc3ccccc3)=C2C#N)cc1 (stereo not given),15,1,-5,7,-17,26,.
CCCN(CCC)CCCNC(=O)c1cc2cc3ccc(OC)cc3nc2o1,-6,-4,-9,-39,.,-13,.
Cc1ccc(-n2[nH]c(C)c(C=Nc3ccc4[nH]c(=O)[nH]c4c3)c2=O)cc1,-5,-1,-10,8,103*,16,-4
COc1cc(/C=C2/NC(=O)NC2=O)cc(Br)c1OCc1cccc(C(=O)O)c1,22,4,-3,-1,5,10,.
CC(C)COC(=O)c1cccc2c1-c1ccccc1/C2=N\O,4,-9,36,-2,101*,18,64
CCc1cc(-c2n[nH]c(C)c2Oc2ccc(C(C)C)cc2)c(O)cc1O,9,29,-37,5,113*,22,114*
COC(=O)N1C(=O)[C@](c2ccccc2)(C(C)C)N1C(=O)OC,32,-2,36,13,.,24,.
CC1(C)CC[C@]2(C(=O)O[C@@H]3O[C@H](CO)[C@@H](O)[C@H](O)[C@H]3O)CC[C@]3(C)C(=CCC4[C@@]5(C)CC[C@H](O[C@@H]6O[C@H](C(=O)O)[C@@H](O[C@H]7OC[C@@H](O)[C@@H](O)[C@@H]7O)[C@H](O)[C@H]6O)C(C)(C)C5CC[C@]43C)[C@@H]2C1 (stereo not given in full),9,13,2,-10,.,-2,.
Cc1ccc(-n2c(C)cc(/C=C3\SC(=O)NC3=O)c2C)cc1,-305,11,-7,-76,.,-237,.
Oc1ccccc1-c1cc(-c2ccccc2Cl)[nH]n1,-144,-6,-12,-53,99*,-173,10
Cc1nccn1CCCNC(=O)C1CCC(=O)N(Cc2ccccc2F)C1 (stereo not given),2,3,-6,10,.,-2,.
Cc1cc2c([nH]c3ccccc32)c2c1OC(C)(C)C=C2,-281,-14,16,-86,98*,-390,97*
N=C(N)c1ccc(/C=C/c2ccc(C(=N)N)cc2O)cc1,16,10,-24,-4,12,2,.
